aSyn UTR act: Activators via SNCA 5'UTR binding, MLPCN; AID 1814; 7.1% of 300,000 active; activity score, % (tested at 7.5 µM), hits read low; alpha-synuclein 5'UTR reporter, activators screen; in the data active = activity score below about -60%
* = called active by the depositor. Only a sample is shown.

SMILES	aSyn UTR act
O=C(Cc1ccccc1F)Nc1nc(-c2ccc(F)c(F)c2)cs1	-85*
Fc1ccc(Oc2nc(-c3ccccn3)nc3ccccc23)cc1	-95*
COc1cc2ccccc2cc1C(=O)NC(=S)Nc1cccc(C(=O)O)c1	-91*
Cc1ccc(C(=O)Nc2ccc3c(c2)CCC3)o1	-134*
Cc1cc(C(=O)NC2CCCCCCC2)ccc1[N+](=O)[O-]	-141*
CC1Cc2ccccc2N1C(=O)c1ccc(Br)o1 (centres undefined)	-129*
CCOC(=O)c1c(NC(=O)CSc2cccc[n+]2[O-])sc(C(=O)Nc2ccccc2)c1C	-105*
Cc1coc2c1C(=O)C(=O)c1c-2ccc2c1CCCC2(C)C	63
C/C(=N\NC(=O)c1ccccc1F)c1cccc(NC(=O)c2ccc(C)cc2)c1	-74*
Cc1cc2nc(N3CCN(C(=O)c4cccs4)CC3)sc2cc1C	-130*
Cc1nc(C)c(-c2csc(Nc3ccc(F)cc3)n2)s1	-152*
CCOC(=O)c1ccc(-c2ccc(/C=N/NC(=O)c3cncc(Br)c3)o2)cc1	-164*
Nc1c(Br)cc2oc(-c3ccccc3)nc2c1Br	-179*
Cc1cccc(-n2c(SCC(=O)Nc3ncc(Cl)cc3Cl)nc3ccccc32)c1	58
O=C(Nc1nccs1)c1ccccn1	-123*
CCNc1nnc(-c2ccc(C)cc2)o1	-80*
CCCC(=O)Nc1ccc(NC(=O)c2ccccc2F)cn1	-90*
O=C(CS(=O)(=O)c1ccccc1)N1CCc2ccccc21	-107*
COc1ccc(/C=C/C(=O)c2ccccn2)cc1	-98*
CN(C)c1ccc(NC(=O)c2ccc(N3CCOCC3)nc2)cc1	-62*
O=C(CSc1nc2ccc(Cl)cc2[nH]1)c1cccs1	-113*
O=C(/C=C/c1ccc(O)c(O)c1)c1ccccc1O	-293*
Cc1occc1C(=O)N/N=C/c1ccc2c(c1)OCO2	-67*
CC1(C)CC(CCNC(=O)CCl)(c2ccccc2)CCO1 (centres undefined)	-63*
Cc1cccc(C)c1OCC(O)CN(Cc1ccccc1O)C1CCCCC1 (centres undefined)	62
SMILES	aSyn UTR act
COc1ccc(Nc2cc(C)nc(N)n2)cc1	-64*
O=C(Nc1ccc2c(c1)OCO2)c1ccc(Br)o1	-256*
O=C(Nc1ccccn1)C1COc2ccccc2O1 (centres undefined)	-177*
N#CC(=C1CCCC1)c1nc(-c2ccccc2O)cs1	-209*
Cc1c(/C=C/C(=O)c2ccccc2O)cnn1C	-227*
O=C(CN1C(=O)c2ccccc2S1(=O)=O)c1ccc(Cl)cc1Cl	78
Cc1cccc(-c2nsc(SCC(=O)Nc3ccc4c(c3)OCO4)n2)c1	-96*
COc1ccc(/C=N/Nc2nc3ccccc3s2)cc1O	60
COc1ccc(-c2cc(=O)c3ccccc3[nH]2)cc1	-79*
CCOc1ccc2nc(N3C(=O)/C(=C/c4ccc(Cl)cc4)NC3=S)sc2c1	-73*
COc1ccc2oc(=N)c(C(=O)Nc3ccc(C)cc3)cc2c1	-101*
Cc1ccc(O)c(-c2cc(-c3ccccc3F)[nH]n2)c1	-115*
Cn1c(SCc2ccccc2)nnc1-c1cnccn1	-131*
CN(C(=O)/C=C/c1ccc([N+](=O)[O-])s1)c1ccccc1	-82*
CCOc1ccc(OCc2cccc(C(=O)Nc3ccc(CN4CCCCC4)cc3)c2)cc1	61
O=C(Nc1ccc(Br)cc1F)c1ccc2nsnc2c1	-106*
O=C(CSc1nnc(NC(=O)c2ccc(F)cc2F)s1)NC1CC1	-69*
CCN(CC)c1ccc(Nc2nc(-c3cccnc3)cs2)cc1	-210*
CCn1c(C)nc2cc(NC(=O)Nc3cccc(C(C)=O)c3)ccc21	-99*
CN(C)c1ccc(N=Cc2nc(-c3ccccc3)oc2OC(=O)c2ccccc2)cc1	-115*
c1ccc(CSc2ccc(-c3ccc4c(c3)OCO4)nn2)cc1	-150*
CC(=O)c1ccc(/C=C/c2nc3ccccc3n2C)o1	-91*
CCN1CCN(Cc2ccc(NC(=O)c3ccc(C)c(NC(=O)N4CCNC4=O)c3)cc2C(F)(F)F)CC1	60
O=C(/C=C/c1c(Cl)cccc1Cl)Nc1ccncc1	-293*
Cc1ccc(C(=O)NCCCc2ccccc2)c(Cl)c1	-100*
SMILES	aSyn UTR act
Cc1cc(C(=O)Nc2cccc(-c3ccc(N4CCOCC4)nn3)c2)ccc1[N+](=O)[O-]	-110*
COC(=O)c1ccccc1NC(=O)c1cccc(COc2ccccc2Cl)c1	-505*
Cc1ccc(NC(=O)c2cc(F)c(F)cc2Cl)nc1	-130*
Cc1ccc(CNC(=O)Nc2ccccc2)cc1	-187*
Nc1nonc1-n1nnc(C(=O)N/N=C/C=C/c2ccccc2)c1CSC1=NCCS1	-80*
Cc1cccc(N2CSC3=C(C#N)C(c4ccc(C)o4)CC(=O)N3C2)c1 (centres undefined)	-86*
Cc1ccc(C(=O)c2cc3ccccc3o2)cc1	-170*
O=C(Nc1nsc(-c2ccccc2)n1)c1ccc(F)cc1	-166*
O=c1[nH]c(N/N=C\c2ccc3c(c2)OCO3)nc2ccccc12	-161*
COc1ccc(/C=N/Nc2nc(N)cc(Cl)n2)cc1OC	-75*
C/C(=N\NC(=O)C1COc2ccccc2O1)c1ccccn1 (centres undefined)	98
Nc1c(-c2cccc(Cl)c2)cnc2c(-c3ccccc3)cnn12	-243*
Cn1ncc2c(O/N=C(\N)c3ccc(C(C)(C)C)cc3)ncnc21	104
Cc1ccc(CNC(=O)Cc2cccs2)cc1	-70*
C=CCNC(=O)c1nc2ccccc2s1	-161*
CC(C)COc1ccc(C(=O)Nc2sc3c(c2C(=O)O)CC(C)(C)OC3)cc1	63
Nc1nonc1-n1nnc(C(=O)N/N=C/c2ccc(OCc3ccccc3)cc2)c1CN1CCCCC1	-112*
CCOC(=O)c1cnn(-c2ccc(C)cc2)c1N	-100*
Nc1ccc(-c2nc3ccc(-c4nc5ccccc5o4)cc3[nH]2)cc1	-215*
O=c1cc(-c2cccc(F)c2)[nH]c2ccccc12	87
N#Cc1c(/N=C/c2ccc(-c3ccccc3C(=O)O)o2)sc2c1CCCC2	-78*
Cc1cccc(/C=N/NC(=O)c2c(-c3ccccc3)noc2C)c1O	62
S=C(Nc1ccc(Cl)cc1Cl)NC1CCCCC1	-127*
Cc1ccccc1C(=O)N/N=C/c1ccsc1C	-148*
COc1ccc(NC(=O)c2cc3ccc(O)cc3o/c2=N\O)cc1	-155*
SMILES	aSyn UTR act
CCCn1nnc(NC(=O)c2ccc(Cl)cc2Cl)n1	-115*
O=C1C2C3C=CC(CO)(O3)C2C(=O)N1c1ccc(-c2ccccc2)cc1 (centres undefined)	-85*
COc1ccc(NC(=O)C(=O)NCC(c2ccco2)N2CCc3ccccc32)cc1 (centres undefined)	85
COCc1cccc(NC(=O)CCc2ccccc2)c1	-99*
CCOC(=O)c1[nH]c2c(c1C)C(=O)CC(c1ccco1)C2 (centres undefined)	73
C(=C\c1cc(/C=C/c2ccccc2)ncn1)/c1ccccc1	-145*
O=C(Cc1ccccc1)Nc1nc(-c2cccs2)cs1	-136*
CCCc1nn(C)c(C(=O)Nc2ccc(C)c(C)c2)c1Cl	-102*
c1ccc2c(c1)NC1(CCCC1)n1c-2nc2ccccc21	-141*
CC(=O)Nc1cccc(OCC(=O)Nc2sccc2C(N)=O)c1	-82*
CCOc1ccc(NC(=O)c2ccccc2CO)cc1	-86*
CCCCC(=O)N1CCN(c2nc3ccc(Br)cc3s2)CC1	-102*
O=C(Nc1ccccc1)Nc1ccc2ncoc2c1	-119*
COc1ccc(C(=O)Nc2cccc3c2CCCC3)cc1	-132*
O=C(/C=C/c1ccccc1)Nc1ccc(Cl)cn1	-95*
COC(=O)CNc1c(-c2ccccn2)nc2ccc(Br)cn12	-83*

Compound activity: PubChem, Broad Institute
